Screens as filed in PubChem.
USP30 inh: inhibitors of human USP30 deubiquitinase; AID 1645860, 2021; purified USP30, Ub-rhodamine cleavage fluorescence; Ubiquitin carboxyl-terminal hydrolase 30 (Homo sapiens), Q70CQ3; hit rate 5.3% among 47,000; inhibition, % at 25 µM
Target sequence (Q70CQ3 whole entry, looked up): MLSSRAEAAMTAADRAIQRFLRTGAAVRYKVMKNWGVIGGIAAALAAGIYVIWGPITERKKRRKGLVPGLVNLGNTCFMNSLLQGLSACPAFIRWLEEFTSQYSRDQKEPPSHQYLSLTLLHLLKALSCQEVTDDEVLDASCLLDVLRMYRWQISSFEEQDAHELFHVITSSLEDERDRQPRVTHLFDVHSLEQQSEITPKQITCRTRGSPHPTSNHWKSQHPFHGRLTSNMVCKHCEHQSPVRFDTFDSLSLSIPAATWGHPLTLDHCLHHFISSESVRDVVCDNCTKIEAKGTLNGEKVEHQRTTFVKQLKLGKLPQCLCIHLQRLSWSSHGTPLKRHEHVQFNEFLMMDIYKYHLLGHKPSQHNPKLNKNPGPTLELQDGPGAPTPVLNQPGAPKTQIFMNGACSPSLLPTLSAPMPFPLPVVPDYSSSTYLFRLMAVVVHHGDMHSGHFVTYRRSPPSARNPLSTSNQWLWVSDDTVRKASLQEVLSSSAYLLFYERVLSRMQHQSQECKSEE
USP17 block: inhibitors of human USP17 deubiquitinase. AID 1645855, 2021. inhibition, % at 50 µM. purified USP17, Ub-rhodamine cleavage fluorescence, 3 h. hit rate 6.5% among 47,000. Ubiquitin carboxyl-terminal hydrolase 17-like protein 5 (Homo sapiens), A8MUK1
Numbers without * were called inactive; i = inactive; nt = no result shown. Only some compounds are listed: those with a hit (about 9.6% of all), similar ones and a draw of the others. Cut-off read from the data, not from the text of the source: active = inhibition above about 30%; inactive = the rest.

SMILES	USP30 inh	USP17 block
Cc1ccc(Cn2c(=O)c3ccccc3n3c(CCC(=O)NCCCN(Cc4ccco4)C4CCCC4)nnc23)cc1	19	-6
COC(=O)c1cc2sccc2n1CC(=O)Nc1ccc(OC)c(OC)c1OC	-56	-3
Cc1ccc(NC(=O)C2CCCC2)cc1S(=O)(=O)N1CCOCC1	-5	-14
COCCN1C(=O)C2(CCN(C(=O)NC3CC3)CC2)c2ccccc21	21	0
COc1ccc(NC(=O)Cn2c(=O)n(-c3ccc(CC(=O)NCCc4ccccc4)cc3)c(=O)c3ccccc32)cc1	19	16
O=C(COc1ccc(F)cc1)NC(c1ccc(F)cc1)c1nnc(-c2ccccc2)o1 (stereo not drawn)	11	6
Cc1cn2nc(N3CCC(C4CCCCCN4C(N)=O)CC3)sc2n1 (stereo not drawn)	10	12
COc1ccc(C(=O)Nc2nccnc2C(=O)N2CCN(c3ccccc3F)CC2)cc1	-20	-17
COCCn1cnc(-c2nc(C(=O)NCC3CCCO3)c3ccccn23)c1 (stereo not drawn)	-15	-7
Cc1ccc(NC(=O)c2cc3c(s2)CCC3)cc1	-26	49*
CC(=O)NS(=O)(=O)c1ccc(NC(=O)/C=C/c2cn(-c3ccccc3)nc2-c2ccccc2)cc1	-28	25
COc1cc(C(=O)Nc2ccc3c(c2)OCCO3)ccc1OCC(=O)Nc1ccc(F)cc1	-10	36*
CC(=O)N1CCc2cc(S(=O)(=O)NC(Cc3ccccc3)C(=O)NCc3ccc4c(c3)OCO4)ccc21 (stereo not drawn)	54*	56*
C[C@H](NC(=O)N1CCn2c1nc1ccccc12)C(=O)NCc1ccc(F)cc1	41*	34*
CCOC(=O)N1CCC(NCc2c(C(=O)O)n(Cc3ccc(C)cc3)c3ccccc23)CC1	0	11
CNc1nc2c(c(=O)n1-c1ccccc1)CN(C(=O)c1ccccc1)CC2	8	3
COc1ccc(C(=O)Oc2ccc(C(=O)c3ccc(F)cc3)cc2)cc1S(=O)(=O)N1CCCCC1C (stereo not drawn)	-22	-35
Cc1cccc(C(=O)NCC(=O)N2CCN(c3ccc(Cl)cc3)CC2)c1	41*	33*
c1ccc(-n2nnc(-c3noc(-c4ccncc4)n3)c2-c2ccncc2)cc1	23	10
COc1ccc(-c2nn3c(Nc4ccc(NC(C)=O)cc4)cc(C)nc3c2C)cc1OC	-14	-1
COc1ccc(S(=O)(=O)N2CCN(C(=O)c3cccnc3)CC2)cc1	2	-9
Cc1ccc(N(CC(=O)NC2CCCCC2)C(=O)CCC(=O)Nc2ccccn2)cc1C	4	-7
CCc1nc(SCC(=O)NCCc2ccc(OC)c(OC)c2)c2oc3ccccc3c2n1	21	-7
O=C(Cn1c(=O)n(CCCC(=O)N2CC=C(c3ccccc3)CC2)c(=O)c2ccccc21)NCCC1=CCCCC1	17	52*
CCN(CC)C(=O)CSc1nc2c(cnn2-c2ccc(Cl)cc2)c(=O)[nH]1	0	0
SMILES	USP30 inh	USP17 block
CCC(C)NC(=O)c1cn(C)cc2c(=O)n(-c3ccccc3)nc1-2 (stereo not drawn)	9	18
Cc1ccc(NC(=O)N2CCC3(CC2)NC(=O)C(CC(C)C)NC3=O)cc1 (stereo not drawn)	46*	43*
O=C(/C=C/c1ccc(Cl)cc1)N1CCc2ccccc2C1	5	nt
O=C1CC(C(=O)Nc2ccc(F)cc2)n2nc(SCc3ccccc3)nc2N1 (stereo not drawn)	58*	2
Cc1nnc(C(=O)Nc2ccc(C(=O)N3CCN(c4cccc(Cl)c4)CC3)cc2)s1	-12	-26
Cc1nn(-c2ccc3nncn3n2)c2c1C(c1ccc(C(C)C)cc1)CC(=O)N2 (stereo not drawn)	45*	19
Cc1ccc(-c2cc(N3CCN(S(C)(=O)=O)CC3)ncn2)cc1	47*	47*
Cc1cccc(CNC(=O)C2CCCN(S(=O)(=O)Cc3ccc(Cl)cc3)C2)c1 (stereo not drawn)	13	21
CC(=O)N1CCc2cc(S(=O)(=O)NCCC(=O)NCc3ccccc3Cl)ccc21	-1	-6
O=S(=O)(c1ccc2c(c1)OCO2)N1CCCn2c(nc3ccccc32)C1	2	1
CCOc1ccc(C(=O)Cn2c(=O)n(CC3CCCO3)c(=O)c3cc(OC)c(OC)cc32)cc1Cl (stereo not drawn)	13	71*
COc1cccc(C(=O)Nc2ccccc2-c2nc3ccc(C)cc3[nH]2)c1	4	9
COc1cc(CN2CCc3nc(-c4cccnc4)[nH]c(=O)c3C2)ccc1O	8	-4
N#Cc1c2n(c(=O)n(CC(=O)NC3CC3)c1=O)CCC2	-117	-25
Cc1ncc(C(=O)NC2CCCC2)c(=O)n1CC(=O)Nc1ccccc1Cl	0	2
Cn1cc(-c2cnc(Nc3ccccc3)nc2)cc1C(=O)NCCc1ccccn1	-105	-24
Cc1nccc(N2CCC(c3c(C(=O)N(C)C)sc4nccnc34)CC2)n1	30*	8
CCCn1c(=O)c(-c2ccc(C(=O)NCc3ccc(OC)cc3)cc2)nc2cccnc21	32*	87*
O=C(CC1C(=O)Nc2nc(-c3ccccc3)nn21)Nc1ccc(Cl)c(C(F)(F)F)c1 (stereo not drawn)	-8	-4
NS(=O)(=O)c1ccc(NC(=O)c2sccc2Oc2ccc(F)cc2[N+](=O)[O-])cc1	61*	55*
COc1c(C(=O)N2CCN(c3ccnc(N4CCC(OC)CC4)n3)CC2)ccc2ccccc12	-9	-17
CNC(=O)c1cnn2c(C3CCCCN3C(=O)c3cccc(F)c3)ccnc12 (stereo not drawn)	6	13
Cn1c(=O)n(Cc2ccc(OC(F)(F)F)cc2)c2cncnc21	8	-3
Cc1nc(SCC(=O)NCC2CCCO2)c2c(=O)n(C)c(=O)n(C)c2n1 (stereo not drawn)	11	5
COc1cccc(C(C(=O)NC2CCCCC2)N(C(=O)C2COc3ccccc3O2)c2ccc3c(c2)OCO3)c1 (stereo not drawn)	-31	-24
SMILES	USP30 inh	USP17 block
COc1ccc(S(=O)(=O)NCCSc2ccccc2)cc1Br	37*	28
Cc1ccc(-c2nnn(CC(=O)N(c3ccc(C4CCCCC4)cc3)C(C(=O)NC3CCCCC3)c3ccc(F)cc3)n2)o1 (stereo not drawn)	-18	33*
CCOC(=O)N1CCN(C(=O)CC2(CC(=O)O)CCCC2)CC1	18	18
N#Cc1ccc(NC(=O)Nc2cccn(Cc3ccc(F)cc3)c2=O)cc1	26	93*
O=C1CO[C@H]2CN(S(=O)(=O)c3ccccc3)C[C@H]2N1Cc1ccccn1	7	1
O=C(Cc1n[nH]c(Cc2ccc(F)cc2)n1)NC1CCCCCC1	3	9
CCc1cc(=O)oc2c(C)c(OCC(=O)N3CCC4(O)CCCCC4C3)ccc12 (stereo not drawn)	-1	4
CN1C(=O)CCCC12CCCN(C(=O)c1cccc(Cl)c1)C2 (stereo not drawn)	19	-1
O=C1c2c(O)c(Cl)cc3c2[C@@]2(Oc4ccc(O)c5c4[C@]3(O2)[C@@H]2O[C@@H]2C5=O)[C@@H]2O[C@H]12	44*	80*
COc1ccccc1CNC(=O)CC1c2ncccc2C(=O)N1c1ccccc1 (stereo not drawn)	-16	-14
O=C(Nc1ccccc1Cl)c1ccn(COc2ccccc2F)n1	57*	66*
Cn1c(=O)c2c(nc(NCC(O)c3ccccc3)n2Cc2c(F)cccc2Cl)n(C)c1=O (stereo not drawn)	-2	2
CC1(C)OC(=O)[C@]2(C)C[C@@H](C(=O)Nc3cccc(Cl)c3)[C@@]1(C)N2	1	-7
Cc1nc(-c2nccn2C)cc(C2CCCCN2C(=O)CC(C)(C)C)n1 (stereo not drawn)	17	8
Cc1cccc(N2CCN(C(=O)Cn3c(=O)[nH]c4ccccc4c3=O)CC2)c1C	13	0
Cc1cc(C)c(NC(=O)CCc2c(C)nc3nc[nH]n3c2=O)c(C)c1	nt	-7
COc1cc2c(=O)c(C(=O)c3ccc(F)cc3)cn(CC(=O)Nc3ccc4c(c3)OCCO4)c2cc1OC	-65	37*
COC(=O)CC1CC23OC2(C(=O)c2c(O)cccc2C3=O)C(C)O1 (stereo not drawn)	-78	65*
